# Measurements: PubChem BioAssay
# Experiment: anti-His antibody binders, primary screen, artefact control for SMM control protein annotation, biochemical, small-molecule microarray, 635 nm fluorescence (AID 1128);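 note: score merges feature fluorescence with signal-to-noise for each printed compound spot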
# Conditions: anti-His Alexa647 antibody binding, higher = more signal
row,SMILES,composite z-score
1,CCC#CCN(Cc1ccccc1Br)[C@H](/C=C/C1CC1)[C@@H](O)Cc1ccccc1,0.251
2,CCCCN1CC=CC23O[C@@H]4/C=C\CCCOC(=O)C4[C@H]2C(=O)N(CCO)[C@@H]3C1=O (some centres undefined),1.3
3,C=CCNC(=O)[C@@H]1[C@H]2C(=O)O[C@H](c3ccccc3)[C@H](c3ccccc3)N2[C@H](c2ccccc2OCCO)[C@@]12C(=O)N(C(=O)OCCOC)c1ccc(C#CC3(O)CCCCCC3)cc12,0.713
4,O=C(C1N=C(c2ccc(OCCCO)cc2)N(c2ccccc2)O1)N1CCCCC1 (centres undefined),1.94
5,CN(C)CCCCCCNC(=O)[C@@H]1C[C@@H]2C(=O)N3CCC[C@H]3C(=O)N2[C@@H]1c1cccc(OCCO)c1,2.58
6,COC(=O)[C@@]1(Cc2ccccc2)[C@H]2c3cc(C(=O)N(C)C)n(Cc4ccc(C)o4)c3C[C@H]2CN1C(=O)c1ccccc1,2.6
7,O[C@@H](Cc1ccccc1)[C@@H](/C=C/C1CC1)N(CC#Cc1ccccc1)Cc1ccccc1Br,0.167
8,COCC(=C=CC[C@H](O)c1ccc(OCCO)cc1)CCO,0.434
9,NCCCCCNC(=O)[C@H]1C[C@H]2C(=O)N3CCC[C@H]3C(=O)N2[C@H]1c1cccc(OCCO)c1,3.3
10,CCCC[C@@H]1C[C@H]1[C@@H](NC(=O)c1cccs1)c1ccccc1C(F)(F)F,1.01
11,CCOC(=O)C[C@H]1[C@H](OC(=O)Cc2ccc3c(c2)OCO3)[C@@H](NC(=O)C2CCCCC2)c2cc(OCCCO)ccc2N1C(=O)c1ccccc1,0.0657
12,COc1cc(C(O)C2C=CC3C(=O)N(C)C(=O)C3N2Nc2ccccc2)cc(OC)c1OC (centres undefined),2.78
13,COc1ccc([Si](C)(C)[C@@H]2[C@@H](CC(=O)N3Cc4ccccc4C[C@H]3CO)O[C@]3(C(=O)N(Cc4ccc(N5C(=O)c6cccc7cccc5c67)cc4)c4ccccc43)[C@H]2C)cc1,0.0827
14,C=CCC(OC(C)=O)[C@@H]1[C@@H](N(Cc2ccc(-c3cccc(C(F)(F)F)c3)o2)C(=O)c2ccc(-c3ccccc3)cc2)c2cc(OCCCO)ccc2N1C(=O)Cc1ccc2ccccc2c1 (some centres undefined),-0.0298
15,C=CCNC(=O)[C@H]1[C@@H]2C(=O)O[C@@H](c3ccccc3)[C@@H](c3ccccc3)N2[C@@H](c2ccccc2OCCO)[C@]12C(=O)N(C(=O)OCCOC)c1ccc(C#CC3(O)CCCCCC3)cc12,0.977
16,COc1ccc([Si](C)(C)[C@@H]2[C@@H](CCO)O[C@]3(C(=O)N(Cc4cccc(NC(=O)[C@H](C)O)c4)c4ccccc43)[C@H]2C)cc1,1.76
17,CCCCC[C@H]1OC[C@@]23C=C(Br)[C@@H](CC12)[C@@]1(CO1)C3=O (some centres undefined),2.98
18,C=CCN1Cc2ccccc2[C@@H]2OC(c3ccc(OCCCO)cc3)=N[C@]2(CC=C)C1=O,2.25
19,Cc1ccc(NN2C(C(O)c3c(F)cccc3Cl)C=CC3C(=O)N(C4CCCCC4)C(=O)C32)cc1 (centres undefined),1.5
20,CCCCC(CC)C(O)C1C=CC2C(=O)N(c3ccccc3)C(=O)C2N1Nc1ccc(C#N)cc1 (centres undefined),1.34
21,NC(=O)[C@H]1[C@@H]2C(=O)O[C@@H](c3ccccc3)[C@@H](c3ccccc3)N2[C@@H](c2ccc(OCCO)cc2)[C@]12C(=O)Nc1ccc(C#CCCO)cc12,0.92
22,CCC1=C2CN(Cc3ccccc3)[C@@H](C(=O)Cc3ccccc3)C2C=CCC1 (some centres undefined),0.797
23,[N-]=[N+]=Nc1ccccc1C[C@]1(C(=O)NCC(O)CO)COC(c2ccc(OCCCO)cc2)=N1 (some centres undefined),1.91
24,CCCC=C(CCC)[C@@H](NP(=O)(c1ccccc1)c1ccccc1)c1ccc(-c2ccccc2)cc1,0.809
25,CCOC(=O)C[C@H]1[C@H](OC(=O)c2ccc(C(=O)c3ccccc3)cc2)[C@@H](NC(=O)c2ccc(-c3ccccc3)cc2)c2cc(OCCCO)ccc2N1C(=O)Cc1ccc(OC)cc1,0.0658
26,CO[C@H]1O[C@H](CO)[C@@H](OC(=O)CCc2ccccc2)[C@@H]2OC(=O)[C@@H](Cc3ccccc3)C/C=C/C[C@H](Cc3ccccc3)C(=O)O[C@@H]12,0.623
27,CCOC(=O)C1=C[C@@H](c2ccccc2)N(S(=O)(=O)c2ccc(C)cc2)[C@H]1c1ccc(OC)cc1,0.546
28,[N-]=[N+]=Nc1ccccc1C[C@]1(C(=O)NCCN2CCOCC2)COC(c2ccc(OCCCO)cc2)=N1,1.34
29,COc1ccc([Si](C)(C)[C@H]2[C@H](CC(=O)N3Cc4ccccc4C[C@H]3CO)O[C@@]3(C(=O)N(Cc4ccc(N5CCOC5=O)cc4)c4ccccc43)[C@@H]2C)cc1,1.14
